Assay results as given in PubChem BioAssay (EPA / NIEHS).
Results filed as inconclusive are left out. Activity calls are given as the source filed them. How the source made its calls: active means hit-call score of the fitted dose curve at least 0.9, where 1 is the maximum; inconclusive means response in the unintended direction; inactive means score below 0.9.

target: Cellular tumor antigen p53 (Homo sapiens) (UniProt P04637); assay: TOX21_p53_BLA_p3_ratio: Tox21 HCT-116 p53 Agonism Beta-lactamase Assay, Ratio, Phase 3 (AID 2283596)
Sequence (P04637 whole entry, looked up, the tested form may be a part): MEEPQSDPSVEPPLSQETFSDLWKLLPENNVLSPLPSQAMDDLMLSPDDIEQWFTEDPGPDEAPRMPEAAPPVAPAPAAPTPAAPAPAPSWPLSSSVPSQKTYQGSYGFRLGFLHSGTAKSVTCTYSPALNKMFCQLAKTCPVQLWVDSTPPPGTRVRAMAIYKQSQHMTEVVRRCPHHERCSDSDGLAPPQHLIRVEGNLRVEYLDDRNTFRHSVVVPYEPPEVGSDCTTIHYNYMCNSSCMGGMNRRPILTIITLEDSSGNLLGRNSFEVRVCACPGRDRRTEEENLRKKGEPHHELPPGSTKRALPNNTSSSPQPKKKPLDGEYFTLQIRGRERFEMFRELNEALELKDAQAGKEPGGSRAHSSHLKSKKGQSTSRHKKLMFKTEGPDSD
Excerpt: TOX21_p53_BLA_p3 is a cell-based, single-readout assay that uses HCT116, a human intestinal cell line, […] in a 1536-well plate.TOX21_p53_BLA_p3_ratio is an assay readout measuring reporter gene via receptor activity and designed using inducible reporter (beta lactamase induction) detected with GAL4 b-lactamase reporter gene. The signal is derived from the ratio of cleaved (ch2) to uncleaved (ch1) reporter gene substrate used as the measure of target activity.Data from the assay component TOX21_p53_BLA_p3_ratio was analyzed into 1 assay endpoint. This assay endpoint, TOX21_p53_BLA_p3_ratio, was analyzed in the positive analysis fitting direction relative to DMSO as the negative control and baseline of activity. Using a type of inducible reporter, gain-of-signal activity can be used to understand changes in the reporter gene as they relate to the gene TP53. Furthermore, this assay endpoint can be referred to as a primary readout, because this assay has produced multiple assay endpoints where this ratio serves a reporter gene function to understand target activity. To generalize the intended target to other relatable targets, this assay endpoint is annotated to the DNA binding intended target family, where the subfamily is tumor suppressor.
Thawing Method: Place 14 mL of pre-warmed thaw medium into a 15 mL of conical tub. Remove the vial of cells to be thawed from liquid nitrogen and thaw rapidly by placing at 37C in a water bath with gentle agitation for 1-2 minutes. Decontaminate the vial by wiping with 70% ethanol before opening in a biological safety cabinet. Transfer the vial contents drop-wise into 14 mL of thaw medium in a sterile 15-mL conical tub. Centrifuge cells at 900 rpm for 4 minutes and resuspend in thaw medium. Transfer contents to the T75 tissue culture flask containing Thaw Medium and place flask in a humidified 37C/5% CO2 incubator. Switch to growth medium at first passage.Propagation Method: Aspirate medium, rinse once in DPBS, add 0.25% Trypsin/EDTA and swirl to coat the cell evenly. Add an equal volume of Growth Medium to inactivate Trypsin after 2-3 minutes incubation at 37C. Centrifuge cells at 900 rpm for 4 minutes and resuspend in growth medium. Cell should be passage or fed at least twice a week.Assay Protocol: Harvest cells from culture in growth medium and resuspend in assay medium. 2.2 Dispense 4000 cells/5 uL/well into 1536-well black/clear bottom plates using a Multidrop dispenser. After the cells were incubated at 37C for 5 hours, 23 nL of compounds dissolved in DMSO were transferred to the assay plate by a PinTool resulting in a 217-fold dilution. Incubate the plates for 16 hours at 37C, 5% CO2. Add 1 uL of 6X LiveBLAzer FRET B/G (CCF4-AM) Substrate Mixture to each well using a BioRAPTR dispenser and incubate the plates at room temperature for 2 hours. Measure fluorescence intensity at 460 and 530 nm emission and 405 nm excitation by an Envision detector. Data is expressed as the ratio of 460nm/530nm emissions. Add 4 uL of Cell-titer Glo to each well using BioRAPTR and incubate the plates at room temperature for 2 hours. Measure fluorescence intensity by a VewLux plate reader.

| Compound | outcome |
| --- | --- |
| NC[C@H]1O[C@H](O[C@H]2[C@H](O[C@@H]3O[C@H](CO)[C@@H](O)[C@H]3O)C(O)[C@H](N)C[C@@H]2N)[C@H](N)[C@@H](O)[C@@H]1O (stereo not given in full) | inactive |
| CCOC(=O)c1ccc(I)cc1 | inactive |
| CCN(CC)CCNC(=O)c1cc(S(C)(=O)=O)ccc1OC | inactive |
| OCCOc1ccc(OCCO)cc1 | inactive |
| CC(COc1ccccc1)NC(C)C(O)c1ccc(O)cc1 (stereo not given) | inactive |
| CCC=O | inactive |
| CC1CCCCN1CCCOC(=O)c1ccccc1 (stereo not given) | inactive |
| COc1ccc(-c2cc(C(F)F)nn2-c2ccc(S(N)(=O)=O)cc2)cc1F | inactive |
| ClC(Cl)Cl | inactive |
| Cc1ccnc2c1NC(=O)c1cccnc1N2C1CC1 | inactive |
| Cc1ccc(N)cc1[N+](=O)[O-] | inactive |
| Cc1ccc(Cl)cc1Cl | inactive |
| CC=C(Cl)Cl | inactive |
| CNCC(=O)N[C@@H](CCCN=C(N)N)C(=O)N[C@H](C(=O)N[C@@H](Cc1ccc(O)cc1)C(=O)N[C@H](C(=O)N[C@@H](Cc1cnc[nH]1)C(=O)N1CCC[C@H]1C(=O)N[C@@H](C)C(=O)O)C(C)C)C(C)C | inactive |
| CN(C)CCC=C1c2ccccc2C=Cc2ccccc21 | inactive |
| CCOC(=O)CCC(=O)O[C@H]1[C@H](O[C@@H]2[C@@H](C)[C@H](O[C@H]3C[C@@](C)(OC)[C@@H](O)[C@H](C)O3)[C@@H](C)C(=O)O[C@H](CC)[C@@](C)(O)[C@H](O)[C@@H](C)C(=O)[C@H](C)C[C@@]2(C)O)O[C@H](C)C[C@@H]1N(C)C | inactive |
| CCOc1ccc(S(=O)(=O)O)c2cccnc12 | inactive |
| Cc1ccccc1C(=O)Nc1ccc(C(=O)N2CCCC(O)c3cc(Cl)ccc32)c(C)c1 (stereo not given) | inactive |
| C1=C\CC/C=C\CC/1 | inactive |
| CC(CN1c2ccccc2Sc2cccnc21)N(C)C (stereo not given) | inactive |

| Compound | outcome |
| --- | --- |
| CCC1NC(=O)c2cc(S(N)(=O)=O)c(Cl)cc2N1 (stereo not given) | inactive |
| C=CC(=O)[O-].C=CC(=O)[O-].[Zn+2] | inactive |
| Cc1cc(C)cc([N+](=O)[O-])c1 | inactive |
| CC1=NN(c2ccc(C(=O)O)cc2)C(=O)C1 | inactive |
| CNc1c2c(nn1C)CCCC2 | inactive |
| ClC/C=C\CCl | inactive |
| C[C@H]1[C@H](NC(=O)C(=NOC(C)(C)C(=O)O)c2csc(N)n2)C(=O)N1S(=O)(=O)O | inactive |
| OCC(O)COc1ccc(Cl)cc1 (stereo not given) | inactive |
| CNC(=O)[C@H](Cc1c[nH]c2ccccc12)NC(=O)[C@@H](CC(=O)NO)CC(C)C | inactive |
| C/C(=C\C(=O)OCCCCCCCCC(=O)O)C[C@@H]1OC[C@H](C[C@@H]2O[C@H]2[C@@H](C)[C@H](C)O)[C@@H](O)[C@H]1O | inactive |
| CC1(C)Cc2cccc(N)c2O1 | inactive |
| CC(=NCc1ccccc1)c1ccccc1O | inactive |
| C[C@H]1O[C@H](O[C@H]2[C@H](O)[C@@H](O)[C@@H](O[C@H]3[C@H](O)[C@@H](O)[C@H](O)O[C@@H]3CO)O[C@@H]2CO)[C@H](O)[C@@H](O)[C@@H]1N[C@H]1C=C(CO)[C@@H](O)[C@H](O)[C@H]1O | inactive |
| Nc1c2c(nc3ccccc13)CCCC2O (stereo not given) | inactive |
| CN1c2c(nc(N)[nH]c2=O)NCC1CNc1ccc(C(=O)NC(CCC(=O)O)C(=O)O)cc1 (stereo not given) | inactive |
| NS(=O)(=O)c1ccc(C(=O)O)cc1 | inactive |
| Cc1cc(O)c(Cl)cc1C | inactive |
| Nc1ccc(C(=O)O)c(O)c1 | inactive |
| Oc1ccc(C2CNCCc3c2cc(O)c(O)c3Cl)cc1 (stereo not given) | inactive |
| C=N[C@@H](C(=O)N[C@@H]1C(=O)N2[C@@H]1SC(C)(C)[C@@H]2C(=O)O)c1ccccc1 | inactive |
